Records with an inconclusive call do not appear. Values without a mark were called inactive. Calls of active or inactive are those of the source. The call rests on the fitted dose curve; in most records, active means well fitted curve in the direction sought with a large enough effect in the signal ratio, with a control signal flat (not every such curve was filed as active); inconclusive means small, poorly fitted or top-dose-only effect, or effect the other way, or a change in a side signal; inactive means no such curve, though single readings can be large or run the other way; the % refers to the signal ratio.
biological target: Estrogen receptor (Homo sapiens) (UniProt P03372); test: qHTS assay for small molecule antagonists of estrogen receptor alpha signaling (AID 588513); details: ER-alpha-UAS-bla HEK293, beta-lactamase ratio, antagonist mode; series mostly up to 76.9 µM; activity, negative = inhibition: at the top concentration
Text: NIH Chemical Genomics Center [NCGC]
U.S. Environmental Protection Agency [EPA]
National Institutes of Environmental Health Sciences [NIEHS]
National Toxicology Program [NTP]
Estrogen receptor alpha (ER-alpha) is an important member of nuclear hormone receptors. ER-alpha plays important role in breast cancer as well as in other women's health issues. The majority of breast cancers is estrogen receptor (ER) positive and depends on estrogen for growth. There is also growing concern for some of environmental chemicals which may contribute the increasing the incidence of breast cancer. Therefore, it is important to understand the effect of environmental chemicals in ER-alpha signaling pathway.
NCGC Assay Protocol Summary
Using a beta-lactamase reporter-gene under control of the ER response element, a cell-based assay [ER-alpha-UAS-bla GripTiteTM cell-Based Assay from Invitrogen] was used to measure ER-alpha signaling pathway in antagonist mode. ER-alpha-UAS-bla-GripTite HEK 293 cells were used with assay medium containing 2% charcoal/dextran treated FBS, 0.1 mM NEAA and 1 mM sodium pyruvate. Cells were cultured in this assay medium overnight in the flasks before the assay. The assay was performed in clear bottom black Greiner 1536-well plates. 17-beta-estradiol was used as a positive control in the screen. Library compounds were measured for their ability to inhibit the reporter gene activity. Compounds were screened in a titration series in 1536-well format. […] Data was normalized relative to 17-beta-estradiol control (0.5nM, 100%), and DMSO only wells (basal, 0%). Concentration-response titration points for each compound were fitted to the Hill equation yielding concentrations of half-maximal inhibition (IC50) and maximal response (efficacy) values.
qHTS protocol for ER-alpha beta-lactamase assay in antagonist mode
[Step] [Parameter] [Value] [Description]
1. Reagent; 5 uL; 5000 cells/well
2. Incubation; 37 C for 4 hrs
- Dose response, Start 38uM, 1:2 dilutions with duplicates
- Two columns with 38 and 19uM (final) concentration.
5. Agonist (Stimulator); 1uL; 17-beta-estradiol at 0.5nM (final) concentration
6. Incubation; 37 C for 18 hrs
7. Detection reagent; 1 uL of CCF4-dye
8. Incubation; RT for 2 hrs
9. Detection; Fluorescence; Envision plate reader or Acumen plate reader
On the % scale 0 is the no-effect control and ±100 the full control effect.

Chain of Estrogen receptor (Homo sapiens) (P03372 whole entry, looked up): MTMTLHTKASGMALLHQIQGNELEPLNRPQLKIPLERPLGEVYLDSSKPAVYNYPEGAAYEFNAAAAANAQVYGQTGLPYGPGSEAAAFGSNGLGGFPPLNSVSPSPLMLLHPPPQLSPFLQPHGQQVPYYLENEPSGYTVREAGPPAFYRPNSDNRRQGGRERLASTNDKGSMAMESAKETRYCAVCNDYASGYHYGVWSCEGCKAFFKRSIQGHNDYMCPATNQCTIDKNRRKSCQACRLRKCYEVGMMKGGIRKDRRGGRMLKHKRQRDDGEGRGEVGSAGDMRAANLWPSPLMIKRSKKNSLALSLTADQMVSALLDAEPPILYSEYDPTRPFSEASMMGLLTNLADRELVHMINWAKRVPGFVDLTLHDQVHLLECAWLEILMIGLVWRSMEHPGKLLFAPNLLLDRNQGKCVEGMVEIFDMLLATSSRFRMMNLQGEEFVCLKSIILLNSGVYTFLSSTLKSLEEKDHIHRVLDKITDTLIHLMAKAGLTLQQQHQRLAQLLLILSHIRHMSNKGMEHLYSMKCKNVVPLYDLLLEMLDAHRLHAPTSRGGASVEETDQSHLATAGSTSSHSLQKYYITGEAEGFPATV

| SMILES | activity, negative = inhibition | Potency |
| --- | --- | --- |
| CC(C)CON=O | 13% | – |
| O=[N+]([O-])c1c(Cl)c(Cl)c(Cl)c(Cl)c1Cl | 0.163% | – |
| CCCC[N+](=O)[O-] | 5.46% | – |
| CCSC(=O)N1CCCCCC1 | 13.2% | – |
| CCCCCCCCCCCCCl | -13.9% | – |
| Nc1ccc([N+](=O)[O-])cc1[N+](=O)[O-] | 3.06% | – |
| O=[N+]([O-])CCO | 8.99% | – |
| Cc1ccc(N)cc1N | -32.5% | – |
| Clc1ccccc1 | 13.7% | – |
| N#CC(Br)Br | 5.38% | – |
| Clc1ccc(C(Cl)(Cl)Cl)cc1Cl | -9.2% | – |
| Cc1ccc(N)cc1C | 0.859% | – |
| C=CCCl | -2.07% | – |
| O=C(Cc1ccccc1)OCc1ccccc1 | -7.83% | – |
| Nn1cnnc1 | 15.3% | – |
| N#C/C(N)=C(/N)C#N | 6.07% | – |
| ClCCBr | 4.37% | – |
| c1ccc(P(c2ccccc2)c2ccccc2)cc1 | 23.7% | – |
| [O-][Cl+]O | -4.63% | – |
| Cc1cc(-c2ccc(N)c(C)c2)ccc1N | – | inactive |

| SMILES | activity, negative = inhibition | Potency |
| --- | --- | --- |
| Cc1cc(C)cc(OP(=O)(Oc2cc(C)cc(C)c2)Oc2cc(C)cc(C)c2)c1 | -11% [at 36 µM] | – |
| Cc1cc(-c2cc(C)c(N)c(C)c2)cc(C)c1N | -9.65% | – |
| CN(C)c1ccc(N(C)C)cc1 | -29.1% | – |
| ClC(Cl)Br | 0.91% | – |
| [O-][Cl+2]([O-])O | 8.37% | – |
| O=[N+]([O-])c1ccc(O)c([N+](=O)[O-])c1 | 1.46% | – |
| Cc1ccc2c(C)cccc2c1 | 28.8% | – |
| Nc1ccccc1-c1ccccc1 | -17.8% | – |
| NNC(N)=S | -24.3% | – |
| Cc1ccc2c(c1N)C(=O)c1ccccc1C2=O | – | inactive |
| C=CC(=O)OCC(C)C | 32.1% | – |
| CC(Cl)CCl (stereo not given) | 7.17% | – |
| O=C(O)C(Br)Br | 8.53% | – |
| Cc1ccc(N)cc1Cl | 9.53% | – |
| ClC(Cl)C(Cl)Cl | 11% | – |
| O=C(Cl)OCc1ccccc1 | 6.32% | – |
| C=CCBr | 9.77% | – |
| CC(C)CC(C)N (stereo not given) | 15.9% | – |
| Cl/C=C\Cl | 6.83% | – |
| C=CCCC#N | 9.32% | – |

Source: PubChem BioAssay (NCATS)
